# Source: PubChem BioAssay
# Active and inactive are the calls of the source. Unless noted, the rule behind the calls is not given here.
# Columns and labels:
# [1] = circadian clock period modulators, cell-based, LOPAC library, luminescence reporter (AID 2774); conditions: circadian reporter cells, at 7 µM, actives lie on both sides;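 note: values are relative to mean of DMSO wells on each plate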
# [2] = tested on: Hepatitis C virus NS3 helicase; assay: HCV NS3 helicase inhibitors, primary screen, biochemical, fluorescence polarization, LOPAC1280 library (AID 687035; in the data active = inhibition above about 37%); conditions: Purified HCV NS3 helicase, Cy5-dT15 ssDNA binding fluorescence polarization; stronger effect = higher value; concentration not given here
# [3] = Cy5 fluorescence quenching or enhancement artefacts, artefact control for HCV NS3 helicase inhibitor project, biochemical, LOPAC1280 (AID 687037); conditions: Cy5-DNA-NS3h complex fluorescence interference counterscreen
# [4] = kinase inhibitors against Plasmodium liver-stage infection, cell-based, known kinase inhibitor set, luminescence, hepatoma host viability (AID 624392); conditions: Plasmodium liver stage in hepatoma cells, luciferase luminescence, concentration not given here; liver cell % of control: measured here: host liver cell viability; parasite % of control: stronger effect = lower value;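 note: infected cells incubated roughly two days before readout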
# [5] = tested on: Neuropilin-2 / VEGF-C interaction (human); assay: inhibitors of NRP2–VEGF-C binding, biochemical, microplate binding format, z-score (AID 743281); conditions: microplate NRP2/VEGF-C binding assay; stronger effect = lower value
# [6] = hESC survival regulators, cell-based (AID 493140); conditions: human embryonic stem cell survival screen; stronger effect = higher value;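 note: cells exposed to compounds for four days before counting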
# [7] = liver-stage malaria parasite growth inhibition, primary screen, cell-based, HepG2, luciferase luminescence, HepG2 viability (AID 624349; in the data active = parasite load remaining mostly below about 12%, no sharp cut-off; inactive = mostly above about 10%;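 note: 100% = mean of DMSO negative control wells on the same plate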); conditions: P. berghei liver stage in HepG2, luciferase luminescence, concentration not given here; parasite load remaining: stronger effect = lower value; viability: measured here: HepG2 viability without parasites
structure (smiles),measurement,setting,value
CCCn1c(C)c(C(=O)c2ccc3ccccc3c2)c2ccccc21,period change,[1],-0.02 h (inactive)
same,inhibition,[2],-4% (inactive)
same,fluorescence ratio (interference),[3],1 (inactive)
NS(=O)(=O)c1ccc(-c2ccc(C=C3C(=O)NC(=S)NC3=O)o2)cc1,liver cell % of control,[4],102%
same,parasite % of control,[4],96.9% (inactive)
CC[C@@H]1/C=C\C=C\C[C@H](C)[C@@H](O)[C@@H](C)C(=O)[C@H](C)[C@@H](O)[C@H](C)C(=O)[C@H](C)[C@@H](O)[C@H](C)/C=C/C(=O)O[C@H]2[C@@H](C)[C@@H](CC1)O[C@@]1(CC[C@@H](C)[C@@H](C[C@H](C)O)O1)[C@@H]2C,outcome,[5],inactive
CCCCCCCCCCCCCCC[C@@H](O)[C@@H](N)COP(=O)(O)O,survival,[6],93.8 (inactive)
CC1CC[C@]2(NC1)O[C@H]1C[C@H]3[C@@H]4CC[C@H]5C[C@@H](O)CC[C@]5(C)[C@H]4CC[C@]3(C)[C@H]1[C@@H]2C (stereo not given in full),survival,[6],5.67 (inactive)
same,parasite load remaining,[7],77.7% (inactive)
same,viability,[7],73.9%
[Cl-].[Cl][Pt].[NH2-].[NH2-].c1ccncc1,inhibition,[2],-3% (inactive)
same,fluorescence ratio (interference),[3],0.9 (inactive)
C=CCN1CC[C@]23c4c5ccc(O)c4O[C@H]2/C(=N\NC(=O)c2ccccc2)CC[C@@]3(O)[C@H]1C5,inhibition,[2],-6% (inactive)
same,fluorescence ratio (interference),[3],0.9 (inactive)
CCN(CC)C(=O)N[C@H]1C[C@@H]2c3cccc4[nH]cc(c34)C[C@H]2N(C)C1,survival,[6],6 (inactive)
CC(C)C1C(=O)N2CCCC2C2(O)OC(NC(=O)C3CC4c5cccc6[nH]cc(c56)CC4N(C)C3)(C(C)C)C(=O)N12 (stereo not given),survival,[6],8 (inactive)
CCCCCCCCCCCCC/C=C/[C@@H](O)[C@@H](N)COP(=O)([O-])OCC[N+](C)(C)C,survival,[6],95.8 (inactive)
C=C[C@@H]1CN2CCC1C[C@@H]2[C@H](O)c1ccnc2ccccc12 (stereo not given in full),survival,[6],3.33 (inactive)
same,parasite load remaining,[7],71% (inactive)
same,viability,[7],77.6%
C=CCN1CC[C@]23c4c5ccc(O)c4O[C@@H]2/C(=N\N=C2\CC[C@@]4(O)C6Cc7ccc(O)c8c7[C@@]4(CCN6CC=C)[C@@H]2O8)CC[C@@]3(O)C1C5,inhibition,[2],-6% (inactive)
same,fluorescence ratio (interference),[3],0.9 (inactive)
O=C1NC(=O)C(=Cc2ccc(-c3ccc(F)cc3O)o2)C(=O)N1,liver cell % of control,[4],100%
same,parasite % of control,[4],87.6% (inactive)
CN1C2CCC1CC(OC1c3ccccc3CCc3ccccc31)C2 (stereo not given),survival,[6],0.75 (inactive)
CNS(=O)(=O)c1ccc(-c2ccc(C=C3C(=O)NC(=O)NC3=O)o2)cc1,liver cell % of control,[4],99.7%
same,parasite % of control,[4],111% (inactive)
CCC[C@@H]1C[C@@H](C(=O)N[C@H]([C@@H](C)O)[C@H]2O[C@H](SC)[C@H](O)[C@@H](O)C2O)N(C)C1 (stereo not given in full),survival,[6],18.3 (inactive)
CCCCC[C@@H](/C=C/C=C\CCCCCCCCCC(=O)O)OO,survival,[6],112 (inactive)
C#CC1(O)CC[C@H]2[C@@H]3CCC4=CCCC[C@@H]4[C@H]3CC[C@@]21C (stereo not given in full),survival,[6],37.7 (inactive)
O=C1Nc2ccc3ncsc3c2/C1=C/c1cnc[nH]1,parasite load remaining,[7],86.4% (inactive)
same,viability,[7],77.5%
CCN1C[C@]2(COC)CC[C@H](O)C34C5C[C@@H]6C(OC)C[C@@](O)(C5[C@H]6OC(C)=O)[C@@H](CC32)[C@@H]14 (stereo not given in full),survival,[6],21.1 (inactive)
NS(=O)(=O)c1ccc(-c2ccc(C=C3C(=O)NC(=O)NC3=O)o2)cc1,liver cell % of control,[4],104%
same,parasite % of control,[4],97.7% (inactive)
CC1CCC2(NC1)O[C@H]1C[C@H]3[C@@H]4CC=C5C[C@@H](O)CC[C@]5(C)[C@H]4CC[C@]3(C)[C@H]1[C@@H]2C (stereo not given in full),survival,[6],4.83 (inactive)
CC[C@H]1CN2CCc3cc(OC)c(OC)cc3[C@@H]2C[C@@H]1C[C@H]1NCCc2cc(O)c(OC)cc21,survival,[6],0.333 (inactive)
same,parasite load remaining,[7],8.07% (inactive)
same,viability,[7],49.7%
CC1(C)C(C=C(Br)Br)C1C(=O)OC(C#N)c1cccc(Oc2ccccc2)c1 (stereo not given),survival,[6],82.3 (inactive)
N#CC(C#N)=Cc1cc(O)c(O)c([N+](=O)[O-])c1,survival,[6],100 (inactive)
CC1O[C@@H](O[C@@H]2C=C3CCC4C(CC[C@]5(C)[C@@H](c6ccc(=O)oc6)CC[C@]45O)[C@@]3(C)CC2)C(O)[C@@H](O)[C@H]1O (stereo not given in full),survival,[6],2.83 (inactive)
CCN1C[C@]2(C)CC[C@H](OC)[C@]34C2[C@H](OC(C)=O)C2(OCO[C@@]25CC(OC)C2C[C@]3(O)C5[C@H]2OC)[C@@H]14 (stereo not given in full),survival,[6],5 (inactive)
O=S(=O)(c1c(O)c(Cl)cc(Cl)c1Cl)c1c(O)c(Cl)cc(Cl)c1Cl,parasite load remaining,[7],27.4% (inactive)
same,viability,[7],70.9%
COC1=C[C@H]2C3=C([C@H]2C1=O)[C@@H](NC(C)=O)CCc1cc(OC)c(OC)c(OC)c13,survival,[6],13.2 (inactive)
same,parasite load remaining,[7],78.4% (inactive)
same,viability,[7],74.3%
O=C1NC(=O)C(=Cc2ccc(-c3ccc(S(=O)(=O)N4CCOCC4)cc3)o2)C(=O)N1,liver cell % of control,[4],98.4%
same,parasite % of control,[4],98.3% (inactive)
CC/C=C\C[C@@H](/C=C/C=C\C/C=C\C/C=C\CCCC(=O)O)OO,survival,[6],90.4 (inactive)
CN1C2CCC1CC(O)C2 (stereo not given),survival,[6],7.58 (inactive)
same,parasite load remaining,[7],64% (inactive)
same,viability,[7],69.9%
N/C(=N\[N+](=O)[O-])N/N=C\c1ccc(-c2cccc([N+](=O)[O-])c2)o1,parasite load remaining,[7],33.3% (inactive)
same,viability,[7],91.9%
O=C1NC(=O)C(=Cc2ccc(-c3ccc([N+](=O)[O-])cc3)o2)C(=O)N1,liver cell % of control,[4],98%
same,parasite % of control,[4],117% (inactive)
O=c1cccc2n1CC1CNC[C@@H]2C1,survival,[6],9 (inactive)
same,parasite load remaining,[7],70.3% (inactive)
same,viability,[7],77.8%
CC(=O)O[C@@H]1CC(O[C@@H]2C(C)OC(O[C@@H]3C(C)OC(OC4CC[C@@]5(C)[C@H](CC[C@]6(C)[C@]5(C)C[C@@H](O)[C@]5(C)[C@@H](C7=CC(=O)OC7)CC[C@@]56O)C4)C[C@H]3O)C[C@H]2O)OC(C)[C@H]1OC1OC(CO)[C@@H](O)[C@@H](O)[C@@H]1O (stereo not given in full),survival,[6],0.333 (inactive)
C[C@@H](N)[C@H](O)c1ccccc1,survival,[6],4.42 (inactive)
same,parasite load remaining,[7],62.7% (inactive)
same,viability,[7],76%
NC(N)=NOCC[C@@H](N)C(=O)O,survival,[6],14.8 (inactive)
same,parasite load remaining,[7],70.5% (inactive)
same,viability,[7],75.6%
COc1ccc(C(=O)OC2C[C@H]3CC[C@@H](C2)N3C)cc1OC (stereo not given in full),survival,[6],13.3 (inactive)
same,parasite load remaining,[7],68.2% (inactive)
same,viability,[7],77.3%
O=C1NC(=O)C(=Cc2ccc(-c3ccc(Cl)cc3)o2)C(=O)N1,liver cell % of control,[4],87%
same,parasite % of control,[4],167% (inactive)
CN(C(Cc1ccc(OOSOc2cccc3cnccc23)cc1)C(=O)N1CCN(c2ccccc2)CC1)S(=O)(=O)c1cccc2cnccc12 (stereo not given),parasite load remaining,[7],43.1% (inactive)
same,viability,[7],153%
